Molecules are shown by their SMILES. “And” between values parts separate entries of the source, which are not always exact repeats. Equal entries are not always repeated.

Solute carrier family 2, facilitated glucose transporter member 1 (Homo sapiens), sequence (P11166 whole entry): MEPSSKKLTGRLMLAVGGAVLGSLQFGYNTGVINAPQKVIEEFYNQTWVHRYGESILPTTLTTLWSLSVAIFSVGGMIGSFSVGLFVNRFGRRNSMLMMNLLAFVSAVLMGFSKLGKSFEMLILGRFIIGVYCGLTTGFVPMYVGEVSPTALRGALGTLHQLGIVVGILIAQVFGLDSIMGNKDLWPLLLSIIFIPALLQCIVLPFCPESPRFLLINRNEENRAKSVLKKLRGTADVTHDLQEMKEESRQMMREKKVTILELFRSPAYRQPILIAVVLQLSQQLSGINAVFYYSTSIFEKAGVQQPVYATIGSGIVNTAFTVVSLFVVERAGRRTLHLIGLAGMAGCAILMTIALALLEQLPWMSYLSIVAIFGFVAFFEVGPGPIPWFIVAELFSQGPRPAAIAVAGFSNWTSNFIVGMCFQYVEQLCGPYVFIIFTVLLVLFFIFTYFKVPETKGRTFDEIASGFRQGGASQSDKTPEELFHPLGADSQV

The first assay concerns the target Solute carrier family 2, facilitated glucose transporter member 1 (Homo sapiens) (UniProt P11166). Nature of the assay: ST_JUDE_LEISH: Cytotoxicity at 2uM final concentration against transgenic Leishmania Mexicana promastigotes LmGLUT1 that are glucose transport deficient and complemented with the human glucose transporter GLUT1. Activity is measured by DNA content using SYBR green in vitro. Type of assay: functional.
As to `CS(=O)(=O)Nc1ccc2c(C3CCN(CCC4CCN(C(=O)/C=C/c5ccc(Cl)c(Cl)c5)CC4)CC3)c[nH]c2c1`, the inhibition worked out at 4.12%.
Still for that read-out and setting: for `COc1cc(Cc2cnc(N)nc2N)cc(OC)c1OCCNC(=O)[C@@H](N)CCC(=O)O` the value was -0.69%; for `COc1cc(F)c2ncc(Cl)c(CCN3CCC(NCc4ccc5c(c4)NC(=O)CO5)CC3)c2c1`, 7.29%.
With `O=C(NC1CCN(c2ccnc3cc(Cl)ccc23)C1)c1ccccc1F` (stereo not given), the inhibition turned out to be 1.93%.
On to `Cc1cccc2nc(-c3cccc(-c4cccc(C(=O)N5CCCCC5CN5CCC(O)C5)c4)c3)[nH]c12` (stereo not given), for which the inhibition turned out to be 0.56%.
For the compound `CN(C)CC(=O)N(Cc1ccc(Cl)c(Cl)c1)Cc1csc(-c2ccc(CNCc3ccccc3)cc2)n1`, the inhibition was 3.28%.
The same measure, in the same setting: for `O=c1cc(NC[C@H]2CCC[C@@H]2NC2CCCc3c2[nH]c2ccccc32)[nH]c2ccccc12` (stereo not given in full) the value was 0.74%.
The same measure, in the same setting: as for `O=C(NC1CCN(CCC[C@]2(c3ccc(Cl)c(Cl)c3)CCCN(C(=O)c3ccccc3)C2)CC1)c1ccc(Cl)cc1`, the figure is -0.59%; as for `CC(C)(C)c1ccc(C(=O)Nc2ccc(NC(=O)c3ccc([N+](=O)[O-])o3)cc2)cc1`, 3.39%; as for `NS(=O)(=O)c1cccc(-c2ccc3c(O)ncnc3c2)c1`, 4.08%.
In the case of `CCNc1cc(C(=O)N[C@@H](Cc2ccccc2)[C@H](O)CN[C@H](C)c2ccccc2)cc(N2CCCC2=O)c1`, the inhibition turned out to be 4.44%.
The same measure, in the same setting: for `Cc1nc(-c2ccc(-c3ccc(NC(=O)c4coc5ccc(N6CC(C)NC(C)C6)cc45)cc3)c(C)c2)no1` (stereo not given) the value was 3.42%; for `CN(C)C(CNC(=O)c1cc(-c2ccncc2)c(-c2ccc(NC(=O)Nc3cccc(F)c3)cc2)o1)c1ccccc1` (stereo not given), 0.98%; for `Cc1ccc2nc(-c3ccc(C(=O)NC4CCN(Cc5ccccc5)CC4)cc3)[nH]c2c1C`, 11.5%.
`COc1ccc2ncc(C#N)c(CCN3C4CCC3CC(NCc3ccc5c(n3)NC(=O)CS5)C4)c2c1` (stereo not given): the inhibition came to 4.35%.
On to `NCCCN(Cc1ccc(Cl)c(Cl)c1)C(=O)Nc1ccc(Cl)c(Cl)c1`, for which the inhibition was determined as 14.3%.
Same read-out and setting: for `CN1CCN(CC(=O)Nc2ccc(-c3csc(-c4nc5ccccc5[nH]4)c3)cc2)CC1` the value was -0.59%; for `CCOc1ccc(CCC(=O)O)cc1OCC`, 2.83%.
For the compound `CCCCCCCCc1nc(C)c(Br)c(O)c1Br`, the inhibition came to 3.91%.
Still for that read-out and setting: as for `Clc1ccc(-c2cnc3ccc(NCCc4cccnc4)nn23)cc1`, the figure is 1.24%.
Regarding `Cc1cc(NC(=O)Nc2ccc3ccn(C)c3c2)c2ccccc2n1`, the inhibition was 13%.
The same measure, in the same setting: for `CCC(=O)N(c1ccccc1)C1CCN(CCCC(NC(=O)c2cc(C(F)(F)F)cc(C(F)(F)F)c2)c2ccc(Cl)c(Cl)c2)CC1` (stereo not given) the value was 8.75%; for `Cc1cccnc1CNc1nccc2c(C)c(C)[nH]c12`, 2.2%.
The same measure, in the same setting: for `CN(C)c1nc(NCc2ccccc2)nc(N/N=C/c2cc([N+](=O)[O-])ccc2O)n1` the value was -1.92%; for `O=C(NCCCN1CCCC1=O)c1cnc(N2CCC(Oc3ccccc3)CC2)c(Cl)c1`, 0.56%; for `COc1cccc2sc(N3CCN(C(=O)c4ccc([N+](=O)[O-])o4)CC3)nc12`, 2.53%.
For the compound `COc1ccc(-c2cccc(NC(=O)c3ccc(C#N)cc3)c2)cc1CNC(C)C`, the inhibition was found to be 8.59%.
Same read-out and setting: for `CCc1ccc(NC(=O)c2ccc(CN3CCCN(CC4CCCCC4)CC3)cc2)cc1` the value was 7.57%; for `CCCN(CCC)C(C)CCC(C)Nc1c2ccc(Cl)cc2nc2ccc(OC)cc12` (stereo not given), 1.91%; for `CCOC(=O)c1ccc2[nH]c(-c3ccc(C(=O)NC4CCN(Cc5ccccc5)CC4)s3)nc2c1`, 4.45%.
On the same count and under the same terms, as for `CCCCc1cc(NC2CCN(C)CC2)nc(Nc2ccccc2)n1`, the figure is 10.5%.
Regarding `Cc1cc(C)c(O)c(-c2cc(C(=O)Nc3ccc(S(=O)(=O)N4CC(C)OC(C)C4)cc3)[nH]n2)c1` (stereo not given), the inhibition was 3.1%.
Still for that read-out and setting: for `COc1ccc(-c2cc(-c3nc4cc(CN)ccc4[nH]3)c(=O)n(C)c2)cc1OC` the value was 0.63%; for `Cc1cccc(Nc2nc(N)c3ccccc3n2)c1`, 20.9%; for `CNC(=O)C1Cc2c([nH]c3c(C)cccc23)C2(N1)C(=O)Nc1ccc(OC(F)(F)F)cc12` (stereo not given), 1.24%.
For `COc1ccccc1Nc1nc(C)cc(NCc2ccc(-c3c(C)noc3C)cc2)n1`, the inhibition worked out at 19.5%.
For the compound `Cn1c(NC2CCN(CC3CCN(C(=O)/C=C/c4ccc(Cl)c(Cl)c4)CC3)CC2)nc2ccccc21`, the inhibition stood at 49.9%.
On the same count and under the same terms, as for `COc1ccc2nccc([C@@H](O)CN3CCC(NCc4nc5c(cc4Cl)SCC(=O)N5)C(F)C3)c2c1` (stereo not given in full), the figure is 2.28% and 11.3%; as for `Cc1c(NCCCNCc2cc(Cl)cc(Cl)c2Cl)[nH]c2ccccc2c1=O`, 10.6%.
Turning to `CC(C)Oc1cc2c(cc1NS(=O)(=O)c1ccc(-c3ccc(Cl)s3)cc1F)CCN(C)CC2`, the inhibition came out at 39.9%.

In a further assay the target is Hexose transporter 1 (Plasmodium falciparum) (UniProt O97467). The experiment in a line: ST_JUDE_LEISH: Cytotoxicity at 2uM final concentration against transgenic Leishmania Mexicana promastigotes LmPfHT that are glucose transport deficient and complemented with the Plasmodium falciparum hexose transporter. Activity is measured by DNA content using SYBR green in vitro. Type of assay: functional.
Take `CS(=O)(=O)Nc1ccc2c(C3CCN(CCC4CCN(C(=O)/C=C/c5ccc(Cl)c(Cl)c5)CC4)CC3)c[nH]c2c1`: the inhibition was 3.65%.
The same measure, in the same setting: for `COc1cc(Cc2cnc(N)nc2N)cc(OC)c1OCCNC(=O)[C@@H](N)CCC(=O)O` the value was 0%; for `COc1cc(F)c2ncc(Cl)c(CCN3CCC(NCc4ccc5c(c4)NC(=O)CO5)CC3)c2c1`, 7.51%; for `O=C(NC1CCN(c2ccnc3cc(Cl)ccc23)C1)c1ccccc1F` (stereo not given), 2.22%.
With `Cc1cccc2nc(-c3cccc(-c4cccc(C(=O)N5CCCCC5CN5CCC(O)C5)c4)c3)[nH]c12` (stereo not given), the inhibition is 0.67%.
As to `CN(C)CC(=O)N(Cc1ccc(Cl)c(Cl)c1)Cc1csc(-c2ccc(CNCc3ccccc3)cc2)n1`, the inhibition came out at 0.77%.
The same measure, in the same setting: for `O=c1cc(NC[C@H]2CCC[C@@H]2NC2CCCc3c2[nH]c2ccccc32)[nH]c2ccccc12` (stereo not given in full) the value was -1.31%; for `O=C(NC1CCN(CCC[C@]2(c3ccc(Cl)c(Cl)c3)CCCN(C(=O)c3ccccc3)C2)CC1)c1ccc(Cl)cc1`, -1.27%.
On the same count and under the same terms, for `CC(C)(C)c1ccc(C(=O)Nc2ccc(NC(=O)c3ccc([N+](=O)[O-])o3)cc2)cc1` the value was 4.22%; for `NS(=O)(=O)c1cccc(-c2ccc3c(O)ncnc3c2)c1`, 3.82%.
For the compound `CCNc1cc(C(=O)N[C@@H](Cc2ccccc2)[C@H](O)CN[C@H](C)c2ccccc2)cc(N2CCCC2=O)c1`, the inhibition stood at 3.88%.
On the same count and under the same terms, for `Cc1nc(-c2ccc(-c3ccc(NC(=O)c4coc5ccc(N6CC(C)NC(C)C6)cc45)cc3)c(C)c2)no1` (stereo not given) the value was 5.16%; for `CN(C)C(CNC(=O)c1cc(-c2ccncc2)c(-c2ccc(NC(=O)Nc3cccc(F)c3)cc2)o1)c1ccccc1` (stereo not given), 0.71%.
Turning to `Cc1ccc2nc(-c3ccc(C(=O)NC4CCN(Cc5ccccc5)CC4)cc3)[nH]c2c1C`, the inhibition came to 7.69%.
Still for that read-out and setting: as for `COc1ccc2ncc(C#N)c(CCN3C4CCC3CC(NCc3ccc5c(n3)NC(=O)CS5)C4)c2c1` (stereo not given), the figure is 4.33%; as for `NCCCN(Cc1ccc(Cl)c(Cl)c1)C(=O)Nc1ccc(Cl)c(Cl)c1`, 9.33%.
`CN1CCN(CC(=O)Nc2ccc(-c3csc(-c4nc5ccccc5[nH]4)c3)cc2)CC1`: the inhibition stood at 0.35%.
As for `CCOc1ccc(CCC(=O)O)cc1OCC`, the inhibition was 3.36%.
As for `CCCCCCCCc1nc(C)c(Br)c(O)c1Br`, the inhibition was found to be 5.98%.
The same measure, in the same setting: as for `Clc1ccc(-c2cnc3ccc(NCCc4cccnc4)nn23)cc1`, the figure is -1.47%; as for `Cc1cc(NC(=O)Nc2ccc3ccn(C)c3c2)c2ccccc2n1`, 10.7%.
Turning to `CCC(=O)N(c1ccccc1)C1CCN(CCCC(NC(=O)c2cc(C(F)(F)F)cc(C(F)(F)F)c2)c2ccc(Cl)c(Cl)c2)CC1` (stereo not given), the inhibition stood at 5.36%.
On the same count and under the same terms, for `Cc1cccnc1CNc1nccc2c(C)c(C)[nH]c12` the value was 2.33%.
The same measure, in the same setting: as for `CN(C)c1nc(NCc2ccccc2)nc(N/N=C/c2cc([N+](=O)[O-])ccc2O)n1`, the figure is -1.79%.
Still for that read-out and setting: as for `O=C(NCCCN1CCCC1=O)c1cnc(N2CCC(Oc3ccccc3)CC2)c(Cl)c1`, the figure is 3.58%; as for `COc1cccc2sc(N3CCN(C(=O)c4ccc([N+](=O)[O-])o4)CC3)nc12`, 11.9%; as for `COc1ccc(-c2cccc(NC(=O)c3ccc(C#N)cc3)c2)cc1CNC(C)C`, 6.99%.
Take `CCc1ccc(NC(=O)c2ccc(CN3CCCN(CC4CCCCC4)CC3)cc2)cc1`: the inhibition turned out to be 10.3%.
Same read-out and setting: for `CCCN(CCC)C(C)CCC(C)Nc1c2ccc(Cl)cc2nc2ccc(OC)cc12` (stereo not given) the value was 2.78%; for `CCOC(=O)c1ccc2[nH]c(-c3ccc(C(=O)NC4CCN(Cc5ccccc5)CC4)s3)nc2c1`, 4.85%.
Consider `CCCCc1cc(NC2CCN(C)CC2)nc(Nc2ccccc2)n1`, for which the inhibition was found to be 8.07%.
With `Cc1cc(C)c(O)c(-c2cc(C(=O)Nc3ccc(S(=O)(=O)N4CC(C)OC(C)C4)cc3)[nH]n2)c1` (stereo not given), the inhibition was found to be 1.95%.
Same read-out and setting: for `COc1ccc(-c2cc(-c3nc4cc(CN)ccc4[nH]3)c(=O)n(C)c2)cc1OC` the value was 0.83%.
Still for that read-out and setting: for `Cc1cccc(Nc2nc(N)c3ccccc3n2)c1` the value was 16.5%.
Still for that read-out and setting: as for `CNC(=O)C1Cc2c([nH]c3c(C)cccc23)C2(N1)C(=O)Nc1ccc(OC(F)(F)F)cc12` (stereo not given), the figure is 1.59%; as for `COc1ccccc1Nc1nc(C)cc(NCc2ccc(-c3c(C)noc3C)cc2)n1`, 9.8%; as for `Cn1c(NC2CCN(CC3CCN(C(=O)/C=C/c4ccc(Cl)c(Cl)c4)CC3)CC2)nc2ccccc21`, 13.8%.
In the case of `COc1ccc2nccc([C@@H](O)CN3CCC(NCc4nc5c(cc4Cl)SCC(=O)N5)C(F)C3)c2c1` (stereo not given in full), the inhibition was 2.07% and 9.64%.
As for `Cc1c(NCCCNCc2cc(Cl)cc(Cl)c2Cl)[nH]c2ccccc2c1=O`, the inhibition was 9.36%.
As for `CC(C)Oc1cc2c(cc1NS(=O)(=O)c1ccc(-c3ccc(Cl)s3)cc1F)CCN(C)CC2`, the inhibition is 5.23%.

One may read the inhibition as the drop in the measured response relative to a control, in per cent.

These data come from ChEMBL document CHEMBL3433997, “St. Jude Leishmania screening dataset” (2016).
